The text below walks through data of PubChem BioAssay (NCATS).

A short description of assay [1]: Cell Viability qHTS for small molecule stabilizers of the endoplasmic reticulum resident proteome (AID 1508629).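 Also: compound exposure about 46 h in total before the viability read.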 Also: potency is read from the fitted curve at half-maximal effect.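 As to max response: human SH-SY5Y neuroblastoma cells carrying the GLuc-SERCaMP reporter; % is scaled to controls: 0 for no effect and ±100 for the full control effect.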 To be noted: cell viability counter-screen, 100 nM thapsigargin for final 4 h. In general terms: In qHTS, concentration-response curves come from the screen itself.
Assay [2] can be described thus: A High-Content qHTS Against Drug Library for the Identification of Small Molecules that Inhibit DYT1 Early Onset Primary Dystonia-Associated Cell Pathology (AID 1645839; calls by dose curve; also: potency is read from the fitted curve at half-maximal effect). To be noted: HEK293 Flp-In EGFP-delE TorsinA, punctate imaging, 48 h; series mostly up to 46.1 µM. Put shortly: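 In this high-content image screen, delE TorsinA mislocalization in inducible Flp-In 293 cells is scored as %pathology, with cell count serving as the counterscreen. Compound exposure lasts 48 h under tetracycline induction in reduced-serum medium.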

Assay [3] in a line: Primary qHTS for inhibitors of nuclear receptor binding SET domain protein 2 (NSD2) in an isogenic RCH-ACV NSD2 p.E1099K mutant (9B) (AID 1645876). Also: nearly all actives have a fitted effect of over 70% in size. Also: potency is read from the fitted curve at half-maximal effect. To be noted: RCH-ACV (leukaemia line) NSD2 E1099K (9B) viability, CellTiter-Glo, 72 h; series mostly up to 44.9 µM.
A short description of assay [4]: Confirmatory qHTS for small molecule stabilizers of the endoplasmic reticulum resident proteome: Secreted ER Calcium Modulated Protein (SERCaMP) assay (AID 1508628). Also: nearly all actives have a fitted effect of over 40% in size. Also: potency is read from the fitted curve at half-maximal effect. To be noted: SERCaMP secreted luciferase ER calcium/proteostasis reporter; series mostly up to 76.3 µM. The essentials: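 We seeded SH-SY5Y-GLuc-SERCaMP cells, added compounds (three concentrations in the primary run, eleven up to 76.6 uM in confirmation), incubated 16 h, depleted ER calcium with thapsigargin, and read luciferase 4 h later.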

The target of assay [5] is Cytochrome P450 2D6 (Homo sapiens) (UniProt P10635). Briefly: Cytochrome P450 family 2 subfamily D member 6 (CYP2D6) small molecule antagonists: luciferase biochemical (cell-free) qHTS assay (AID 1645840; active = well fitted curve in the direction sought with a large enough effect in the repeat runs; an effect the other way counts as inactive or inconclusive; also: nearly all actives have a fitted effect of over 55% in size; also: potency is read from the fitted curve at half-maximal effect). To be noted: P450-Glo CYP2D6 enzyme, luciferin luminescence, 1 h; series mostly up to 57.4 µM. The essentials:
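P450-Glo luminescent screen: recombinant CYP2D6 enzyme–proluciferin substrate mix preincubated with compound 10 min at room temperature, then NADPH regeneration added for 1 h at room temperature. Detection reagent added for 20 min; luciferin light read as relative luminescence units.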

Assay [6] concerns the target Cytochrome P450 2C9 (Homo sapiens) (UniProt P11712). Briefly: Cytochrome P450 family 2 subfamily C member 9 (CYP2C9) small molecule antagonists: luciferase biochemical (cell-free) qHTS assay (AID 1645842; active = well fitted curve in the direction sought with a large enough effect in the repeat runs; an effect the other way counts as inactive or inconclusive; also: nearly all actives have a fitted effect of over 55% in size; also: potency is read from the fitted curve at half-maximal effect). To be noted: P450-Glo CYP2C9 enzyme assay, luciferin luminescence; series mostly up to 57.4 µM. Put shortly:
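Luminescence, after 20 min with luciferin detection reagent, reflected CYP2C9 turnover during a 1 h NADPH-driven reaction at 37C. Enzyme-substrate mix contained 0.4% bovine serum albumin and was preincubated with compound 10 min at room temperature.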

A short description of assay [7]: Primary qHTS for small molecule stabilizers of the endoplasmic reticulum resident proteome: Secreted ER Calcium Modulated Protein (SERCaMP) assay (AID 1508630). Also: potency is read from the fitted curve at half-maximal effect. To be noted: SH-SY5Y GLuc-SERCaMP (Gaussia luciferase released on ER calcium loss) secretion, thapsigargin, luminescence; series mostly up to 38.4 µM. The essentials: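 GLuc-SERCaMP-expressing SH-SY5Y cells, pretreated 16 h with compound, are challenged with thapsigargin to empty ER calcium stores; after 4 h, coelenterazine is added directly to the medium and luminescence is imaged.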

Assay [8] addresses Cytochrome P450 3A4 (Homo sapiens) (UniProt P08684). Briefly: Cytochrome P450 family 3 subfamily A member 4 (CYP3A4) small molecule antagonists: luciferase qHTS assay (AID 1645841; active = well fitted curve in the direction sought with a large enough effect in the repeat runs; an effect the other way counts as inactive or inconclusive; also: nearly all actives have a fitted effect of over 45% in size; also: potency is read from the fitted curve at half-maximal effect). To be noted: P450-Glo CYP3A4 enzyme assay, luciferin luminescence; series mostly up to 57.4 µM. The essentials: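 Luminescent CYP3A4 activity readout: compounds plus enzyme-substrate mix 10 min at room temperature, reaction started with NADPH regenerating system for 1 h, stopped with detection reagent, read after 20 min. Ketoconazole served as control.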

The target of the next assay is Papain (Carica papaya) (UniProt P00784). Briefly: Primary qHTS assay for inhibitors of the protease papain (AID 1645873).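 Also: papain turnover of Z-FR-AMC read as the AMC fluorescence gain over 10 min; % is scaled to controls: 0 for no effect and ±100 for the full control effect.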 To be noted: papain Z-FR-AMC cleavage, AMC fluorescence; series mostly up to 49.8 µM.
Chain of Papain (Carica papaya) (P00784 whole entry, looked up): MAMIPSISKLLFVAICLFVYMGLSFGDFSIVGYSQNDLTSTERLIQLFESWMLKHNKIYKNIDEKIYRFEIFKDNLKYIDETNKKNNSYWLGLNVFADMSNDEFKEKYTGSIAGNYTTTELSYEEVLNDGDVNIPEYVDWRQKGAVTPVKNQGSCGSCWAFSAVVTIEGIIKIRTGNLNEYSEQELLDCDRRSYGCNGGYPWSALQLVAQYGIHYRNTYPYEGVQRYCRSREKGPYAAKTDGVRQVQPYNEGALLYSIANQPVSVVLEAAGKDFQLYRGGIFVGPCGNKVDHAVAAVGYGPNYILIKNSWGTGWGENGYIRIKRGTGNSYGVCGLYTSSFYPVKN

Values joined by “and” are separate entries in the source; they are usually repeats but may differ in a detail not shown here. Equal entries are not always repeated. Records with an inconclusive call do not appear. Unmarked numbers belong to inactive results. Active and inactive are the calls of the source. Unless noted, calls follow the shape of the dose curve; as a rule, active = well fitted curve in the direction sought with a large enough effect; inconclusive = small, poorly fitted or top-dose-only effect, or another doubt; inactive = no such curve, though single readings can be large; an effect the other way counts as inactive or inconclusive.

Chain of Cytochrome P450 2D6 (Homo sapiens) (P10635 whole entry, looked up): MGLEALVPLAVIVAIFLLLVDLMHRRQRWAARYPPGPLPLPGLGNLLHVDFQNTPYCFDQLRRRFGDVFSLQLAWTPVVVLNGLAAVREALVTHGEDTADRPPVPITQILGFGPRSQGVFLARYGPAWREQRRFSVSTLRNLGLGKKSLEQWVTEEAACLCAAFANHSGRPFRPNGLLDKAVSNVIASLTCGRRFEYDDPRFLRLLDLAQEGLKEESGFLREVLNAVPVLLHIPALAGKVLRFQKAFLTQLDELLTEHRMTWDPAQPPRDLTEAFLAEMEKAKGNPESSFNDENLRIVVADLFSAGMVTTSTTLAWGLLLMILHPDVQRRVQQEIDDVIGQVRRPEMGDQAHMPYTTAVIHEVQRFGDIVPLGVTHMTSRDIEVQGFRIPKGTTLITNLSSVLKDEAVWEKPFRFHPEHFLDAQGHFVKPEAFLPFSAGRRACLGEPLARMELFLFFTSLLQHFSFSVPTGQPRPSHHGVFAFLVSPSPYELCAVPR
Chain of Cytochrome P450 2C9 (Homo sapiens) (P11712 whole entry, looked up): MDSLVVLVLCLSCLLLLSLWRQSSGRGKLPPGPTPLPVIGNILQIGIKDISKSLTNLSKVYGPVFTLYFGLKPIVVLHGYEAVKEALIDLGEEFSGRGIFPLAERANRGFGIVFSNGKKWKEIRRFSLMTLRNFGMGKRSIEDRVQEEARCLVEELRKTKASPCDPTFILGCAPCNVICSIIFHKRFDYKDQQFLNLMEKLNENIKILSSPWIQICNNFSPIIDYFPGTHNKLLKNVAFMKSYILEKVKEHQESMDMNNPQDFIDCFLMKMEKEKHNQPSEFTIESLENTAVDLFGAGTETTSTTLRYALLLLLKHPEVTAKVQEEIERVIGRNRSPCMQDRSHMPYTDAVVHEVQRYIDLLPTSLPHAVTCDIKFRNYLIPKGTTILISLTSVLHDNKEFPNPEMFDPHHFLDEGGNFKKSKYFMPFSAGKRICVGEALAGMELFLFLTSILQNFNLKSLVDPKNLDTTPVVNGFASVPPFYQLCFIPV
Chain of Cytochrome P450 3A4 (Homo sapiens) (P08684 whole entry, looked up): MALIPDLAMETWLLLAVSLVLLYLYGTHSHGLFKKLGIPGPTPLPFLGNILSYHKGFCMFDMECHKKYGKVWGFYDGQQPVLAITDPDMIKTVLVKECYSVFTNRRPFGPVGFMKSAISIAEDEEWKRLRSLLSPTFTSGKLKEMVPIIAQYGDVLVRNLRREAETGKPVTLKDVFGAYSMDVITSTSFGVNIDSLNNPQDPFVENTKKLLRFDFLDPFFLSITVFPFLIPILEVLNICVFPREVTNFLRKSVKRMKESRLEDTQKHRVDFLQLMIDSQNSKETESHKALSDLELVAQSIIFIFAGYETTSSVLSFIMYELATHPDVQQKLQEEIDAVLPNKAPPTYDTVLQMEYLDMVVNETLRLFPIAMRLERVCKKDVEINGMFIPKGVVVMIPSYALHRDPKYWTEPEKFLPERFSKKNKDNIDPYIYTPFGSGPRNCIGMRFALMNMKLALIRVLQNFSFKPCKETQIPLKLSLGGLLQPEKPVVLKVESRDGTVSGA

`CN1CCC(=C2c3ccccc3CCc3cccnc32)CC1`: the max response in [1] is 12.6%. The Potency entry in assay [2] and in assay [3] was “inactive” in each case.

Take `CCOc1ncc(F)c(=O)[nH]1`: the Potency entry in [4], in assay [2], in assay [5], in assay [6] and in assay [3] was “inactive” in each case.

Turning to `CCCCC(=O)OCC(=O)[C@H]1[C@H](C)C[C@H]2[C@@H]3C[C@H](F)C4=CC(=O)C=C[C@]4(C)[C@@]3(F)[C@@H](O)C[C@@]21C`, the Potency entry in assay [7] and in [2] was “inactive” each time.

Consider `CC(C)OC(=O)c1cc2c(OCC(O)CNC(C)(C)C)cccc2[nH]1` (configuration not stated), for which, in assay [1], the max response is -12.8%. For the same compound, the Potency entry in assay [2] and in assay [6] was “inactive” each time. Further, in assay [5], the Potency was 11 µM (active).

As for `C[C@H](N)C(=O)N[C@@H](C)C(=O)NC1[C@H]2CN(c3nc4c(cc3F)c(=O)c(C(=O)O)cn4-c3ccc(F)cc3F)C[C@@H]12` (some centres not stated), the max response in assay [1] is -5.88%. Moreover, the Potency entry in [2], in [5], in [8] and in assay [6] was “inactive” throughout. Also, in [3], the Potency was 7.5 µM (active).

As to `CCOC(=O)N1CCC(Nc2ccc(Cl)cc2N)CC1`, the max response in assay [1] was -17.4%. Further, the values for the Potency in [5], in assay [6] and in assay [3] were 7.76 µM (active), 8.71 µM (active) and 13.3 µM (active), respectively.

`Cc1nc2n(c(=O)c1CCN1CCC(C(=O)c3ccc(F)cc3)CC1)CCS2`: the Potency entry in assay [4], in assay [2] and in assay [6] was “inactive” in each case. In assay [1], the max response is -14.5%. Also, in assay [5], the Potency was 0.275 µM (active).

Consider `O=C1CC(c2ccc(Cl)cc2)CC(=O)N1`, for which the Potency result in assay [4], in assay [2], in assay [5], in assay [6] and in [3] was “inactive” in each case. Also, in assay [1], the max response was 1.98%.

With `COc1cccc2c1[C@@H]1CN(CCCCn3c(=O)[nH]c4c(sc5ncc(-c6ccccc6)nc54)c3=O)C[C@@H]1CO2`, the Potency entry in assay [4] was “inactive”. Also, in the assay with Papain (Carica papaya), the compound was classed as inactive.

Take `O=[N+]([O-])c1ccc(O)c2ncccc12`: the Potency in [1] is 7.94 µM (active); in assay [7] it was 1 µM (active); in assay [3], 1.88 µM (active) and 6.61 µM (active). Moreover, the Potency entry in assay [5] and in [6] was “inactive” each time.

As for `OCCOCCN1CCN(C(c2ccccc2)c2ccc(Cl)cc2)CC1` (configuration not stated), in assay [7], the Potency entry was “inactive”.

As to `COC(=O)c1c(Cl)c(Cl)c(C(=O)OC)c(Cl)c1Cl`, the Potency result in [4], in assay [2], in assay [5], in assay [6] and in assay [3] was “inactive” each time. Also, the max response in assay [1] is 10.1%.

Consider `Cc1onc(-c2ccccc2)c1C(=O)Cl`, for which the Potency result in assay [4], in assay [2], in assay [5] and in [6] was “inactive” in each case.

Take `N[C@@H](Cc1cc(I)c(O)c(I)c1)C(=O)O`: the Potency entry in [4], in [7], in [2] and in assay [3] was “inactive” in each case. Moreover, in [1], the max response was 10.7%. Besides, the Potency in assay [6] is 15.5 µM (active).

On to `Cc1cc2nc3ccc(=[N+](C)C)cc-3sc2cc1N`, for which the Potency in assay [1] was 7.94 µM (active); in assay [2], 7.08 µM (active); in assay [5], 0.431 µM (active); in assay [6], 1.08 µM (active); in assay [3], 1.33 µM (active).

In the case of `C[C@H]1C[C@H](O)c2ccsc2S1(=O)=O`, the Potency result in [4], in assay [2], in assay [5] and in assay [6] was “inactive” in each case.

Regarding `COC(=O)[C@H]1[C@H]2C[C@@H]3c4[nH]c5cc(OC)ccc5c4CCN3C[C@H]2C[C@@H](OC(=O)/C=C/c2ccc(O)c(OC)c2)[C@@H]1OC`, the values for the Potency in [4] and in assay [3] were 20 µM (active) and 4.73 µM (active), respectively. Also, in assay [5], the Potency entry is “inactive”.

On to `O=C(NO)c1ccccc1`, for which the Potency result in assay [4], in assay [5] and in assay [6] was “inactive” in each case. Besides, in assay [1], the max response is 2.69%. Besides, the Potency in assay [3] is 36.6 µM (active).

As to `CCOC(=O)c1ccc(O)c(O)c1`, in assay [1], the max response was 4.88%. For the same compound, the Potency result in [5] and in assay [6] was “inactive” in each case. Moreover, in assay [3], the Potency was 9.44 µM (active).

Consider `CC(C(O)c1ccccc1)N(C)CCOC(c1ccccc1)c1ccccc1` (configuration not stated), for which the Potency is 31.6 µM (active) in assay [4], 0.0309 µM (active) in [5], 13.8 µM (active) in [6] and 16.3 µM (active) in assay [3]. Besides, in assay [1], the max response was -4.6%.

As to `CCCC(=O)O[C@]1(C(=O)CCl)[C@@H](C)C[C@H]2[C@@H]3CCC4=CC(=O)C=C[C@]4(C)[C@@]3(F)C(=O)C[C@@]21C`, the Potency entry in [7] and in [2] was “inactive” each time.

Regarding `Fc1ccc(C(c2ccc(F)cc2)N2CCNCC2)cc1`, the Potency result in assay [4], in assay [2], in assay [6] and in assay [3] was “inactive” in each case. The Potency in assay [5] was 7.76 µM (active).

As for `CN1CCCN(C(c2ccccc2)c2ccc(Cl)cc2)CC1` (configuration not stated), the Potency result in assay [4] and in assay [6] was “inactive” throughout. Also, the values for the Potency in assay [1] and in [5] were 25.1 µM (active) and 0.0776 µM (active), respectively.

Turning to `Cc1ccc(C(=O)Oc2ccc(C(O)CNC(C)(C)C)cc2OC(=O)c2ccc(C)cc2)cc1` (configuration not stated), the Potency entry in assay [7] was “inactive”.

As for `CCC(=O)O[C@H]1[C@H](O[C@@H]2[C@@H](C)[C@H](O[C@H]3C[C@@](C)(OC)[C@@H](O)[C@H](C)O3)[C@@H](C)C(=O)O[C@H](CC)[C@@](C)(O)[C@H](O)[C@@H](C)C(=O)[C@H](C)C[C@@]2(C)O)O[C@H](C)C[C@@H]1N(C)C`, the results for the Potency in assay [4] and in assay [8] were 20 µM (active) and 18.2 µM (active), respectively. For the same compound, the max response in assay [1] was 17.4%. Besides, the Potency entry in assay [6] and in assay [3] was “inactive” in each case.

As to `CCCC(=O)Nc1ccc(O)c(C(C)=O)c1`, the Potency entry in [4], in [2], in assay [6] and in [3] was “inactive” in each case. For the same compound, the max response in [1] was 11.5%.
